The panel holds about 79,000 compounds, 15% with a hit somewhere; the sample as a whole holds those more often. Rule as the data show it: active = growth inhibition above about 70%; inactive = the rest.
Experiments:
[1] = NCI Yeast Anticancer Drug Screen. Data for the rad50 strain (AID 155);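 also: 0% = growth of vehicle-only cultures of the same strain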; details: S. cerevisiae rad50 strain growth inhibition; at 50.0 µM; hits give high values
How it was run: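 A DNA repair-deficient yeast mutant serves as the test organism; compound-induced growth inhibition is calculated against vehicle-treated cells.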

[2] = NCI Yeast Anticancer Drug Screen. Data for the mec2-1 strain (AID 157); details: S. cerevisiae mec2-1 strain, at 50.0 µM, hits give high values
How it was run: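 Compounds were applied to mec2-1 yeast cells. Their growth was then compared with that of vehicle-treated cultures to give growth inhibition.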

[3] = NCI Yeast Anticancer Drug Screen. Data for the sgs1 mgt1 strain (AID 161);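 also: 0% = growth of cultures given vehicle only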; details: S. cerevisiae sgs1 mgt1 strain, at 50.0 µM, hits give high values
How it was run: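 Compounds are added to genetically altered yeast, and growth is compared with cultures given vehicle alone to give percent inhibition.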

[4] = NCI Yeast Anticancer Drug Screen. Data for the cln2 rad14 strain (AID 165);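 also: 0% = growth equal to vehicle treated cultures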; details: S. cerevisiae cln2 rad14 strain, at 50.0 µM, hits give high values
How it was run: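 Strain: cln2 rad14 yeast, altered in cell cycle control and DNA damage repair. Read-out: growth inhibition vs vehicle.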

[5] = NCI Yeast Anticancer Drug Screen. Data for the bub3 strain (AID 167); details: S. cerevisiae bub3 mutant strain, at 50.0 µM, hits give high values
How it was run: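 Inhibition values come from growth of compound-treated mutant yeast normalised to vehicle-treated controls.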

[6] = NCI Yeast Anticancer Drug Screen. Data for the mlh1 rad18 strain (AID 175); details: S. cerevisiae mlh1 rad18 strain growth inhibition; at 50.0 µM; hits give high values
How it was run: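 A repair-deficient yeast strain is exposed to test compound, and growth is scored relative to vehicle-treated controls.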

Measured: growth inhibition

CC(=O)OC12C3C4C1C1C2C3C41OC(C)=O (stereo unspecified)
inactive: [1] -4.95% | [2] 11.8% | [3] -24.1% | [4] 0.9% | [5] -16.4% | [6] -7.5%

O=C1C2C3CC(C4C5C=CC(C5)C34)C2C2C3CC(C12)C1C2C=CC(C2)C31 (stereo unspecified)
inactive: [1] -19.1% | [2] -15.9% | [3] -24% | [4] 17.8% | [5] -9.15% | [6] -24.4%

COc1cccc(-c2cc(=O)c3cccc(CC(=O)O)c3o2)c1
inactive: [1] 5.9% | [2] -4.9% | [3] -11.6% | [4] 2.85% | [5] -2.35% | [6] -30.9%

CCOC(=O)CC[C@H](NC(=O)c1nc[nH]c1[N+](=O)[O-])C(=O)OCC
inactive: [1] -17.8% | [2] -36% | [3] -44.4% | [4] 8.9% | [5] -7.35% | [6] -34.4%

CC(C)COC(=O)N1N=NC2C3OC(CC3=O)C21 (stereo unspecified)
inactive: [1] -4.7% | [2] -17.1% | [3] -8.1% | [4] 8.8% | [5] -13.2% | [6] -15.7%

CCOC(=O)C(C)(/C=N/NS(=O)(=O)c1ccc(C)cc1)c1ccccc1 (stereo unspecified)
inactive: [1] 5.2% | [2] 10.7% | [3] 9.15% | [4] 5.7% | [5] 15.9% | [6] 14.3%

Cc1ccccc1C(c1ccccc1C)C(CC(=O)O)CC(=O)O
inactive: [1] 11.7% | [2] 14.2% | [3] 10.6% | [4] -102% | [5] 5.05% | [6] -2.6%

c1ccc2scnc2c1
inactive: [1] 21.2% | [2] 7.25% | [3] 13.7% | [4] -24.5% | [5] 29.2% | [6] 37.2%

CC(C)(C)/C=C/N1N=NC(c2ccccc2)(c2ccccc2)C1=O
inactive: [1] 32.6% | [2] 19% | [3] 23.1% | [4] -13.2% | [5] 22.1% | [6] 26.7%

BrC1(C2(Br)N(c3ccccc3)CCN2c2ccccc2)N(c2ccccc2)CCN1c1ccccc1
inactive: [1] 53% | [2] -1.55% | [3] 42.4% | [4] 10.2% | [5] 2% | [6] 11.6%

CCCCCCC(O)CCCCCC
inactive: [1] 27.4% | [2] -16.4% | [3] 26.4% | [4] -24.6% | [5] 21.5% | [6] -12.3%

Cc1ccc(C(=O)c2c(C)cccc2C(=O)O)c(C)c1
inactive: [1] -0.95% | [2] -2.1% | [3] 8.45% | [4] 12.6% | [5] -3.85% | [6] 29.4%

Cc1ccc(N2P(N(C)C)N(c3ccc(C)cc3)P2(=O)N(C)C)cc1 (stereo unspecified)
inactive: [1] 12.4% | [2] 22.4% | [3] 9.45% | [4] -5.6% | [5] 3.6% | [6] 6.4%

Cc1nnc(-c2ccccc2)s1
inactive: [1] 15.1% | [2] 12.3% | [3] -3.2% | [4] 12.1% | [5] -10.6% | [6] -7.45%

Clc1ccc(-c2nnc3c4ccccc4ccn23)cc1
inactive: [1] 14.5% | [2] -11.1% | [3] -5.1% | [4] 9.55% | [5] -3.95% | [6] 1%

CC(=O)Nc1ccc2c(c1)C(=O)c1ccccc1-2
inactive: [1] 64.1% | [2] 16.1% | [3] 30.2% | [4] 26.3% | [5] -16.8% | [6] 31.4%

CN(C)CCNc1cccc2oc3ccc(O)cc3c(=O)c12
inactive: [1] 8.2% | [2] -4.95% | [3] 9.55% | [4] -2.3% | [5] -4.95% | [6] 7.4%

CC(C)CC(NC(=O)c1cc([N+](=O)[O-])cc([N+](=O)[O-])c1)C(=O)O (stereo unspecified)
inactive: [1] -2% | [2] -2.7% | [3] 16.1% | [4] 8.5% | [5] -41.2% | [6] -5.5%

O=[N+]([O-])c1cc([N+](=O)[O-])c(/C=C/c2ccccc2Cl)cc1/C=C/c1ccccc1Cl
inactive: [1] -10.2% | [2] 13.4% | [3] 15.8% | [4] -19.6% | [5] 0.05% | [6] 0.5%

CCN(CC)c1ccc2c(C)cc(=O)oc2c1
inactive: [1] 6.35% | [2] -10.6% | [3] 6.35% | [4] 3.8% | [5] 12.9% | [6] 0.9%

CCC(C(=O)O)=C1CCCCC1
inactive: [1] 11.1% | [2] -8.15% | [3] -0.35% | [4] 9.15% | [5] 5.85% | [6] -3.9%
